LDHA inh: LDHA (human) enzyme inhibition. AID 1347041. P00338. purified LDHA, NADH/diaphorase-resazurin fluorescence; active compounds read low. activity change, % (values are at about 110 or 230 µM). 480,000 compounds, 0.15% hits; in the data active means activity change below about -30%; inconclusive means mostly about -25% to -30%;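 further: plate controls were DMSO wells for no effect and wells without enzyme for full effect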
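Remaining NADH was detected by diaphorase (0.133 mg/mL) converting 37 µM resazurin to fluorescent resorufin, read at 0 and 20 minutes. The preceding 5-minute room-temperature reaction used 2 nM LDHA, 0.2 mM sodium pyruvate and 0.06 mM NADH at pH 7.4.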
KCNH2 3.1 block: inhibitors of human KCNH2 3.1 potassium channel isoform | U2OS KCNH2 3.1, thallium flux FluxOr; active compounds read low | activity change, % (tested at about 1.8 µM) | 340,000 compounds, 0.95% hits;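 active means maximum activity change below -70%; inconclusive means maximum activity change from -70% to -50%; inactive means maximum activity change above -50%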;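 further: thallium influx rate constant from kinetic fluorescence after stimulation buffer; on the % scale 0 is the no-effect control and ±100 the full control effect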
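FluxOr-based Tl+ influx in U2OS cells transduced with KCNH2 3.1 virus; rate constants normalized to DMSO controls.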
Chronic BCR inh: blocks chronic active B-cell receptor signaling | 340,000 compounds, 0.05% hits | Potency, µM (top dose mostly 46.1 µM), for inactives: at the top dose activity change, negative = inhibition, usual class: inhibitors | ABC-DLBCL IkBa-CBG/CBR reporter, luminescence ratio, 4 h; active means well fitted inhibition curve with a large enough effect in the signal ratio, with a control signal flat, not every such curve was filed as active; inconclusive means small, poorly fitted or top-dose-only effect, or effect the other way, or a change in a side signal; the % refers to the signal ratio;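 further: potency means the concentration at half of the fitted maximal effect; plate controls were basal doxycycline-induced cells for no effect and cells given 10 µM MG132 for full effect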
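Doxycycline induced both beetle luciferases in TMD8 lymphoma cells; IKK-driven degradation limits the IkappaBalpha-fused green signal, while red luminescence normalises for cell number and nonspecific effects. Compounds tested up to 46 uM, 4 hrs.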
12-LOX inh: ALOX12 (human) lipoxygenase inhibition. AID 1671190. Potency, µM (series often up to 108 µM), for inactives: top-dose activity change, negative = inhibition, hits mostly inhibitors. 580,000 compounds, 1.1% hits. P18054. purified 12hLO, xylenol orange hydroperoxide absorbance; active means well fitted inhibition curve with a large enough effect; inconclusive means small, poorly fitted or top-dose-only effect, or another doubt; inactive means no such curve, though single readings can be large or run the other way; further: potency means the concentration at half of the fitted maximal effect; on the % scale 0 is the no-effect control and ±100 the full control effect
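Purified human 12hLO at 150 nM in 25 mM Hepes, 0.01% Triton X-100, pH 7.0, preincubated 15 min at room temperature with compound. Reaction started with 40 uM arachidonic acid, 30 min at room temperature. Hydroperoxide measured by Fe-xylenol orange, 573/405 nm absorbance ratio.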
KCNH2 WT inh: inhibitors of human wildtype KCNH2 potassium channel | Q12809 | U2OS, BacMam KCNH2, thallium flux FluxOr; active compounds read low | activity change, % at 1.84 µM | 340,000 compounds, 0.37% hits;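 active means maximum activity change below -70%; inconclusive means maximum activity change between -70% and -50%; inactive means maximum activity change above -50%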; further: on the % scale 0 is the no-effect control and ±100 the full control effect
Target sequence (Q12809 whole entry, looked up): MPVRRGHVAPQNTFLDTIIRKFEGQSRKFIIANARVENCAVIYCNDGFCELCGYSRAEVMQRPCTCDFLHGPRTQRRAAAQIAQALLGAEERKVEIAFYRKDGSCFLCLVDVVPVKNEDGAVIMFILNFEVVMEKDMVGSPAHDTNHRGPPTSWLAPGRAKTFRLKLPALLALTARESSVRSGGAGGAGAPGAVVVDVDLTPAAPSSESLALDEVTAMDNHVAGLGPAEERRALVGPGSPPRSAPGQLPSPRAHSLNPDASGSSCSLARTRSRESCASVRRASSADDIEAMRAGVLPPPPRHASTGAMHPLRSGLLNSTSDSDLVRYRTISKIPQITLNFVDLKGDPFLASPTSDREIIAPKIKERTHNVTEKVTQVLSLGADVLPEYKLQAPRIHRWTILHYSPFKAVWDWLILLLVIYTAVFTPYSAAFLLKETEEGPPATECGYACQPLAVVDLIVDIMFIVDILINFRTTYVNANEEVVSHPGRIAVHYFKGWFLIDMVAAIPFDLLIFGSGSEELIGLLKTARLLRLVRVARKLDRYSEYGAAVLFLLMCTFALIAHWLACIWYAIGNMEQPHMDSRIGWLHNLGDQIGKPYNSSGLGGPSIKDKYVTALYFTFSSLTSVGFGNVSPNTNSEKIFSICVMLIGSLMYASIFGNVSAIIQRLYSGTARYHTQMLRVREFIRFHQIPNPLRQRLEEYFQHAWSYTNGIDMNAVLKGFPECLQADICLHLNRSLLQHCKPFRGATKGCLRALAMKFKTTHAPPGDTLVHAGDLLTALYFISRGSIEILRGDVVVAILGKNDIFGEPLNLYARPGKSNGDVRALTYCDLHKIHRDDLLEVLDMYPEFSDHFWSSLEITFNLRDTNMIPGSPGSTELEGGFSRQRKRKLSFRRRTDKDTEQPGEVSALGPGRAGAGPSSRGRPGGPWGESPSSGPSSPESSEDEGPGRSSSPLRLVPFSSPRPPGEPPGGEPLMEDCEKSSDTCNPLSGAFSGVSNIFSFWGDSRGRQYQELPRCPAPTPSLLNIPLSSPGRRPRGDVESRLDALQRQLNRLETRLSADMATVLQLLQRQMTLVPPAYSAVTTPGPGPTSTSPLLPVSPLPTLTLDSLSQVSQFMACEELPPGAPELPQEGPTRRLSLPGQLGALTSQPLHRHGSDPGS
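U2OS cells were transduced with wild-type KCNH2 virus (2.03 x 10^8 / mL) for 4 h at room temperature, then cultured overnight at 37 C. Thallium flux was read with FluxOr dye. Rate constants were normalized to DMSO controls.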
ClpP mod: qHTS Assay for Activators of ClpP. purified B. subtilis ClpP, FRET peptide cleavage, 20 min. Potency, µM (highest dose often 57.5 µM), for the others: at the highest dose activity change, negative = active. 340,000 compounds, 1.9% hits. AID 651965, 2013; active means well fitted falling curve with a large enough effect; inconclusive means small, poorly fitted or top-dose-only effect; inactive means no such curve, though single readings can be large or run the other way; further: potency means the concentration at half of the fitted maximal effect; the source files actives as falling curves though it sought activators and does not explain the sign; nearly all actives have a fitted effect of over 65% in size
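FRET quenching reversal measured ClpP activation: 10 microg/mL B. subtilis ClpP at pH 8 with the FRET-FV decapeptide, read at 430 nm after 320 nm excitation. The 20-min minus 0-min signal was scaled between DMSO/no-enzyme wells and ADEP (5.8 microM final).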
Active calls of the source: *; ! = a repeat was not active. Rows were chosen to be rich in hits. Some 3% of all compounds tested hit in one or more screens of this group.

How did S=c1[nH]c(-c2ccc(Cl)cc2Cl)cs1 do in these assays?
LDHA inh: 0; 12-LOX inh: 13µM*

Results for O=C(NCc1ccc(Cn2cccn2)cc1)c1cn[nH]c1-c1ccc(F)cc1 ?
LDHA inh: 9; 12-LOX inh: -2%

Results for Cc1cc(C(F)(F)F)nc(SCC(=O)O)n1 ?
LDHA inh: -10; 12-LOX inh: inconclusive

Results for Cc1ccccc1OCC(O)Cn1c(N)nc2c1c(=O)n(C)c(=O)n2C (stereo not given) ?
LDHA inh: -37*; 12-LOX inh: -15%

What do the screens show for `COc1cc2c(cc1OC)C(c1cc3ccc(C)cc3[nH]c1=O)N(C(=O)c1ccco1)CC2` (stereo not given)?
LDHA inh: -10; KCNH2 3.1 block: 6; Chronic BCR inh: -28%; 12-LOX inh: inconclusive; KCNH2 WT inh: 1

What do the screens show for `c1ccc(C(c2ccccc2)N2CCN(C(c3ccccn3)c3nnnn3C3CCCC3)CC2)cc1` (stereo not given)?
LDHA inh: -7; KCNH2 3.1 block: 3; Chronic BCR inh: -1%; KCNH2 WT inh: -10; ClpP mod: 22µM*

Results for CC1CCC(=NNC(=S)NCc2ccccc2)CC1 (stereo not given) ?
LDHA inh: -12; 12-LOX inh: inconclusive

How did CSC1=N/C(=C\c2ccc(I)o2)C(=O)S1 do in these assays?
LDHA inh: 9; 12-LOX inh: 5.6µM*

What do the screens show for `O=C(O)c1ccc(-c2ccc(CNC3CCCCC3)o2)cc1`?
LDHA inh: 5; 12-LOX inh: inconclusive

Results for O=C(CSC1=NCCS1)NC(NC(=O)CSC1=NCCS1)c1ccccc1 ?
LDHA inh: -17; KCNH2 3.1 block: -5; Chronic BCR inh: -14%; 12-LOX inh: 6%; KCNH2 WT inh: -3

Results for COc1ccccc1-n1c(SCC(N)=O)nc2c(c1=O)SCC2 ?
LDHA inh: -3; KCNH2 3.1 block: -70*; Chronic BCR inh: inconclusive; 12-LOX inh: inconclusive; KCNH2 WT inh: -7; ClpP mod: -4%

What do the screens show for `Cc1cccc(OCC2(CNC(=O)c3cc(C)nn3C)C[C@@H](O)[C@@H](O)C2)n1` (stereo not given in full)?
12-LOX inh: 25µM*

What do the screens show for `COc1ccc(/C=N/NC(=O)c2nn(-c3ccc(Cl)cc3)c(=O)c3c(N)scc23)cc1`?
LDHA inh: 15; KCNH2 3.1 block: 10; Chronic BCR inh: 17%; 12-LOX inh: 7.9µM*; KCNH2 WT inh: 15; ClpP mod: -1%

What do the screens show for `Cc1ccccc1C(=O)N1CC2(Cc3ccccc3N([S+](C)(=O)[O-])C2)C1`?
12-LOX inh: 45µM*

Results for Nc1c(S(=O)(=O)c2cccs2)c2nc3ccccc3nc2n1Cc1ccc2c(c1)OCO2 ?
LDHA inh: -9; KCNH2 3.1 block: -2; Chronic BCR inh: inconclusive; 12-LOX inh: inconclusive; KCNH2 WT inh: -5; ClpP mod: 14µM*

How did COc1ccc(N2CCN(Cc3cc(=O)oc4cc(-c5ccccc5)c(O)cc34)CC2)cc1 do in these assays?
LDHA inh: 1; KCNH2 3.1 block: -5; Chronic BCR inh: -3%; 12-LOX inh: 37%; KCNH2 WT inh: -1; ClpP mod: 32µM*

What do the screens show for `O=c1c2nnn(-c3ccc(F)cc3)c2ncn1Cc1nc(-c2ccccc2)no1`?
LDHA inh: -10; 12-LOX inh: -21%

Results for COc1cccc(NC(=O)CN2CCN(CC(=O)Nc3ccc(F)cc3)CC2)c1 ?
LDHA inh: -5; KCNH2 3.1 block: -85*; Chronic BCR inh: -8%; 12-LOX inh: 0%; KCNH2 WT inh: -38

Results for Cc1cccc(Cl)c1OCCCn1ccnc1 ?
LDHA inh: -37*; KCNH2 3.1 block: 4; Chronic BCR inh: inconclusive; 12-LOX inh: 0%; KCNH2 WT inh: -4; ClpP mod: -3%

What do the screens show for `CCc1ccc(C(=O)NC(=S)Nc2ccc3c(c2)OCCO3)cc1`?
LDHA inh: -1; KCNH2 3.1 block: 3; Chronic BCR inh: -2%; 12-LOX inh: 14µM*; KCNH2 WT inh: 15; ClpP mod: -1%

What do the screens show for `CCN1CCN(C(c2cc3cc4c(cc3[nH]c2=O)OCO4)c2nnnn2C(C)(C)CC)CC1` (stereo not given)?
LDHA inh: -3; KCNH2 3.1 block: 17; Chronic BCR inh: 0%; 12-LOX inh: inconclusive; KCNH2 WT inh: 23; ClpP mod: -24%

How did Cc1cc(C)c2oc(-c3ccc(C)c(NC(=O)/C=C/c4ccco4)c3)nc2c1 do in these assays?
LDHA inh: -3; 12-LOX inh: 50µM*; ClpP mod: 4%

What do the screens show for `CSc1ccc(/C=N/NC(=O)CN2CCN(Cc3ccc(Cl)cc3)CC2)cc1`?
LDHA inh: -11; KCNH2 3.1 block: -106*; Chronic BCR inh: 0%; 12-LOX inh: 29%; KCNH2 WT inh: -41; ClpP mod: inconclusive

Results for O=C(Nc1ccnn1C1CCN(Cc2ccc(OC(F)F)cc2)CC1)C1CCCC1 ?
LDHA inh: 0; KCNH2 3.1 block: -83*; Chronic BCR inh: -6%; 12-LOX inh: inconclusive; KCNH2 WT inh: -102*; ClpP mod: 0%

Results for CCC(c1nnc(SCCNCCO)n1CCN1CCOCC1)N(C)C (stereo not given) ?
LDHA inh: -20; KCNH2 3.1 block: -177*; Chronic BCR inh: -2%; 12-LOX inh: 0%; KCNH2 WT inh: -6; ClpP mod: 1%

How did O=C(O)c1cc(-c2ccco2)nc2ccc(Br)cc12 do in these assays?
LDHA inh: 5; KCNH2 3.1 block: -14; Chronic BCR inh: inconclusive; 12-LOX inh: 16µM*!; KCNH2 WT inh: 0; ClpP mod: -6%
